Test results from PubChem BioAssay (NCATS).
Inconclusive results are not listed. The source made the active and inactive calls. Calls come from the whole dose curve; as a rule, active = well fitted curve in the direction sought with a large enough effect; inconclusive = small, poorly fitted or top-dose-only effect, or another doubt; inactive = no such curve, though single readings can be large; an effect the other way counts as inactive or inconclusive.

Columns and labels:
[1] = Quantitative highthroughput screen to assess conditional lethalithy of NOMO1 cells grown in RPMI1640 with untreated serum (RPMI+s) (AID 1963876); note: nearly all actives have a fitted effect of over 35% in size; note: potency is the fitted concentration of half-maximal effect;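 for viability: 100% = DMSO wells and 0% = empty wells without cells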
Method in brief: (§1)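 Each medium arm—HPLM with 10% dialyzed FBS, or RPMI1640 with 5 mM glucose and 10% untreated or dialyzed FBS—was screened against an 11-point, 3-fold compound titration for 48 h at 37 °C, with CellTiter-Glo luminescence as endpoint.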

[2] = Quantitative highthroughput screen to assess conditional lethalithy of NOMO1 cells grown in Human Plasma-Like Medium with dialyzed fetal bovine serum (HPLM+ds) (AID 1963878); note: nearly all actives have a fitted effect of over 35% in size; note: potency is the fitted concentration of half-maximal effect;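 for viability: 100% = DMSO wells and 0% = empty wells on each plate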
Method in brief: as §1

[3] = Quantitative highthroughput screen to assess conditional lethalithy of P12 Ichikawa cells grown in Human Plasma-Like Medium with dialyzed fetal bovine serum (HPLM+ds) (AID 1963879); details: Potency: viability; note: nearly all actives have a fitted effect of over 35% in size; note: potency is the fitted concentration of half-maximal effect; for viability: series mostly up to about 46 µM
Method in brief: as §1

[4] = Quantitative highthroughput screen to assess conditional lethalithy of P12 Ichikawa cells grown in RPMI1640 with dialyzed fetal bovine serum (RPMI+ds) (AID 1963880); details: Potency: P12-Ichikawa viability; note: nearly all actives have a fitted effect of over 35% in size; note: potency is the fitted concentration of half-maximal effect;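 for viability: 100% = DMSO wells and 0% = empty wells on each plate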
Method in brief: as §1

[5] = Quantitative highthroughput screen to assess conditional lethalithy of SEM cells grown in Human Plasma-Like Medium with dialyzed fetal bovine serum (HPLM+ds) (AID 1963882); note: nearly all actives have a fitted effect of over 35% in size; note: potency is the fitted concentration of half-maximal effect; for viability: series mostly up to about 46 µM
Method in brief: as §1

[6] = Quantitative highthroughput screen to assess conditional lethalithy of SEM cells grown in RPMI1640 with unreated serum (RPMI+s) (AID 1963883); note: nearly all actives have a fitted effect of over 35% in size; note: potency is the fitted concentration of half-maximal effect;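 for viability: 100% = DMSO wells and 0% = empty wells without cells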
Method in brief: as §1

[7] = Quantitative highthroughput screen to assess conditional lethalithy of SEM cells grown in RPMI1640 with dialyzed fetal bovine serum (RPMI+ds) (AID 1963884); note: nearly all actives have a fitted effect of over 35% in size; note: potency is the fitted concentration of half-maximal effect;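 for viability: series mostly up to about 46 µM; 100% = DMSO control wells and 0% = empty wells without cells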
Method in brief: as §1

[8] = Cellular viability qHTS for adrenocortical cancer (ACC) cell line SW-13 (AID 1963989); details: SW-13 ACC cells viability, CellTiter-Glo, 48 h; activity (max response): hits give low values;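 note: cells grown in serum-free medium with ITS supplement; % is set by controls: 0 for no effect and ±100 for the full control effect; nearly all actives have a fitted effect of over 65% in size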
Method in brief: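 SW-13 cells in ITS-supplemented serum-free DMEM were plated overnight, then exposed for 48 h at 37C to compound titrations (up to 46 uM final). Viability was read by CellTiter-Glo luminescence; four-parameter logistic fits gave IC50 and efficacy.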

[9] = Cellular viability qHTS for adrenocortical cancer (ACC) cell line NCI-H295R (AID 1963990); note: nearly all actives have a fitted effect of over 60% in size; note: potency is the fitted concentration of half-maximal effect
Method in brief: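 Luminescent ATP read-out (CellTiter-Glo, 20 min RT) after 48 h drug exposure of NCI-H295R cells; a titration up to 46 uM final. Data normalized to doxorubicin (100% inhibition) and DMSO (0%); 4-parameter fit gives IC50, max response.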

[10] = Quantitative highthroughput screen to assess conditional lethalithy of P12 Ichikawa cells grown in RPMI1640 with untreated serum (RPMI+s) (AID 1963881); details: Potency: viability; note: nearly all actives have a fitted effect of over 35% in size; note: potency is the fitted concentration of half-maximal effect;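 for viability: series mostly up to about 46 µM; 100% = DMSO wells and 0% = empty wells without cells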
Method in brief: as §1

Cc1ccccc1C(C(=O)NC1CCCCC1)N(C(=O)Cn1ccnc1C)c1cccc(F)c1 (stereo unspecified)
inactive: Potency [1] | Potency [2] | Potency [3] | Potency [4] | Potency [5] | Potency [6] | Potency [7] | activity (max response) [8] -14.8% | Potency [9]

C[C@H]1Oc2cc(cnc2N)-c2c(nn(C)c2C#N)CN(C)C(=O)c2ccc(F)cc21
inactive: Potency [1] | Potency [2] | Potency [3] | Potency [4] | Potency [10] | Potency [5] | Potency [7] | activity (max response) [8] -27%
active: Potency [9] 17800 nM

Cc1ccc2c(c1)c1c(n2CCc2ccc(C)nc2)CCN(C)C1
inactive: Potency [1] | Potency [2] | Potency [3] | Potency [4] | Potency [5] | Potency [6] | Potency [7]

Clc1ccc(CCC(Cn2ccnc2)Sc2c(Cl)cccc2Cl)cc1 (stereo unspecified)
inactive: Potency [1] | Potency [2] | Potency [3] | Potency [4] | Potency [5]

COc1nc(-c2ccc3c(c2)OCO3)n(-c2ccc(NC(=O)CSc3ccccc3)cc2)n1
inactive: Potency [3] | Potency [4] | Potency [10] | Potency [5] | Potency [6] | Potency [7] | Potency [9]
active: Potency [1] 23500 nM | Potency [2] 20900 nM

Cc1cc(-c2nnc3n2CCCCC3)c(C)n1-c1ccccc1
inactive: Potency [1] | Potency [2] | Potency [4] | Potency [10] | Potency [5] | Potency [7]

COc1cc(F)c(C(C)C)cc1-c1ccc(C(F)(F)F)cc1CN1C(=O)O[C@H](c2cc(C(F)(F)F)cc(C(F)(F)F)c2)[C@@H]1C
inactive: Potency [1] | Potency [2] | Potency [3] | Potency [4] | Potency [10] | Potency [6] | Potency [7] | activity (max response) [8] -14.8% | Potency [9]

CNC(=O)c1ccccc1Sc1ccc2c(C=Cc3ccccn3)n[nH]c2c1
active: Potency [1] 2350 nM | Potency [2] 4180 nM | Potency [3] 7430 nM

CCC[C@@H](NC(=O)[C@@H]1[C@H]2CCC[C@@H]2CN1C(=O)[C@@H](NC(=O)[C@@H](NC(=O)c1cnccn1)C1CCCCC1)C(C)(C)C)C(=O)C(=O)NC1CC1
inactive: Potency [1] | Potency [2] | Potency [3] | Potency [4] | Potency [10] | Potency [5] | Potency [6] | Potency [7]

CC(=CC(=O)Nc1ccccc1C(=O)O)c1ccc2ccccc2c1
inactive: Potency [1] | Potency [2] | Potency [4] | Potency [10]
active: Potency [6] 23500 nM

COC(=O)[C@]12CCC(C)(C)C[C@@H]1[C@@H]1C(=O)C=C3[C@@]4(C)C=C(C#N)C(=O)C(C)(C)[C@@H]4CC[C@@]3(C)[C@]1(C)CC2
active: Potency [1] 9350 nM | Potency [2] 9350 nM | Potency [3] 9350 nM | Potency [4] 8330 nM | Potency [10] 9350 nM | Potency [5] 7430 nM | Potency [6] 9350 nM | Potency [7] 6620 nM

CNC[C@@H](O)[C@@H](O)[C@H](O)[C@H](O)CO
inactive: Potency [1] | Potency [3] | Potency [4] | Potency [10]
active: Potency [2] 526 nM

COc1ccc(C(C)=O)c(O)c1
inactive: Potency [5] | Potency [6] | Potency [7]
active: Potency [1] 2640 nM | Potency [2] 935 nM

COc1cccc2c1C(=O)c1c(O)c3c(c(O)c1C2=O)C[C@@](O)(C(=O)CO)C[C@H]3O[C@H]1C[C@H](N)[C@H](O)[C@H](C)O1
active: Potency [1] 2960 nM | Potency [2] 2350 nM | Potency [3] 1660 nM | Potency [4] 2090 nM | Potency [10] 1320 nM | Potency [5] 469 nM | Potency [6] 418 nM | Potency [7] 372 nM

CO[C@H]1C(=O)[C@]2(C)[C@@H](OC)C[C@H]3OC[C@@]3(OC(C)=O)[C@H]2[C@H](OC(=O)c2ccccc2)[C@]2(O)C[C@H](OC(=O)[C@H](O)[C@@H](NC(=O)OC(C)(C)C)c3ccccc3)C(C)=C1C2(C)C
active: Potency [1] 13.2 nM | Potency [2] 2.1 nM | Potency [10] 14.8 nM | Potency [6] 4.2 nM | Potency [9] 7.9 nM
